Experimental data published in PubChem BioAssay.
A number with no mark means an inactive call. Calls of active or inactive are those of the source. No stated cut-off is given here; in the data, active means fold change permeability below about 0.7 or above about 1.3; inactive means in between.

assay: modulators of brain endothelial barrier permeability, primary screen, cell-based, FITC-avidin fluorescence, HTS (AID 1963498); settings: actives lie on both sides; further: test concentration not given here

| SMILES | fold change permeability |
| --- | --- |
| NCCS(=O)O | 1 |
| N[C@H](CO)C(=O)O | 0.8 |
| NC(N)=S | 1.3 (active) |
| O=CN(O)CCCP(=O)(O)O | 2.2 (active) |
| N#C/C(=C\c1ccc(-c2cc(Cl)ccc2Cl)o1)C(=O)Nc1cccc2ncccc12 | 2.1 (active) |
| CC1(C)NC(=O)N(c2ccc([N+](=O)[O-])c(C(F)(F)F)c2)C1=O | 1.1 |
| CNCCC(Oc1ccccc1OC)c1ccccc1 (centres undefined) | 0.8 |
| CC(C)=CCC/C(C)=C/COc1ccc2ccc(=O)oc2c1 | 2 (active) |
| O=C1NC(=O)/C(=C/c2ccc(-c3ccc(F)cc3O)o2)S1 | 1 |
| CC1(C)CCC2=C(O1)c1ccccc1C(=O)C2=O | 1.8 (active) |
| COC(=O)C1=C(C)NC(C)=C(C(=O)O[C@@H]2CCCN(Cc3ccccc3)C2)[C@@H]1c1cccc([N+](=O)[O-])c1 | 1.4 (active) |
| CCCCCCCCCCCCCCCCCCc1ccc(C(=O)/C=C/C(=O)O)cc1 | 1.2 |
| CCN(CC)C(=O)c1ccc(O)c(OC)c1 | 0.8 |
| COc1cc(/C=C/C(=O)N2CCN(CC(=O)N3CCCC3)CC2)cc(OC)c1OC | 1 |
| COc1ccc(CCN(C)CCc2ccc(OC)c(OC)c2)cc1OC | 2 (active) |
| Nc1ccc(S(=O)(=O)Nc2ccnn2-c2ccccc2)cc1 | 1.2 |
| CCN(C)C(=O)C1(CCOc2ccccc2)CCN(Cc2ccc(O)c(Cl)c2)CC1 | 1 |
| N=C(N)SCCc1cnc[nH]1 | 0.7 (active) |
| O=c1cc(-c2cccc3c2Sc2ccccc2S3)oc(N2CCOCC2)c1 | 1 |
